PAFAH1B3 inh – PAFAH1B3 enzyme inhibitors, primary screen, biochemical, fluorescence polarization, human; Platelet-activating factor acetylhydrolase IB subunit alpha1 (Homo sapiens), Q15102; recombinant PAFAH1B3, FP-rhodamine probe; inhibition, % at 3.39 µM; 340,000 tested, 0.28% active; AID 492972, 2010;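 active = inhibition above the screen-wide average of all tested compounds plus 3 SD, cut at about 25% in these data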;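 also: 0% = enzyme with DMSO only and 100% = wells lacking PAFAH1B3 protein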
Target sequence (Q15102 whole entry, looked up): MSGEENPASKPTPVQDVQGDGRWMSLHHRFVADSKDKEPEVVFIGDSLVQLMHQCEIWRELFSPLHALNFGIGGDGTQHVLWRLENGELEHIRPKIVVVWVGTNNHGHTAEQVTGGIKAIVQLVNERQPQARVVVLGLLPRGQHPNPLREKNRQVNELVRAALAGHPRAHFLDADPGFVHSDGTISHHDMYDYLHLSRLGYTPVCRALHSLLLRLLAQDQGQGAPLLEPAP
pPAFAH inh – pPAFAH enzyme inhibitors, primary screen, biochemical, fluorescence polarization, human. Platelet-activating factor acetylhydrolase (Homo sapiens), Q13093. recombinant pPAFAH, FP-rhodamine probe fluorescence polarization. inhibition, % at 3.39 µM. 330,000 tested, 1.5% active. AID 463082, 2010;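 active = inhibition above the mean inhibition across the screen plus 3 SD, cut at about 25% in these data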;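 also: inhibitors block binding of the rhodamine activity-based probe so polarization drops; 0% = enzyme with DMSO and 100% = wells lacking pPAFAH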
PAFAH1B2 FP inh – PAFAH1B2 enzyme inhibitors, primary screen, biochemical, fluorescence polarization, human; 340,000 tested, 1.2% active; Platelet-activating factor acetylhydrolase IB subunit alpha2 (Homo sapiens), P68402; inhibition, % at 3.39 µM; recombinant PAFAH1B2, FP-rhodamine activity probe;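 active = inhibition above the mean of all tested compounds plus 3 SD, cut at about 24% in these data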;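 also: 0% = enzyme with DMSO and 100% = wells lacking PAFAH1B2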
Target sequence (P68402 whole entry, looked up): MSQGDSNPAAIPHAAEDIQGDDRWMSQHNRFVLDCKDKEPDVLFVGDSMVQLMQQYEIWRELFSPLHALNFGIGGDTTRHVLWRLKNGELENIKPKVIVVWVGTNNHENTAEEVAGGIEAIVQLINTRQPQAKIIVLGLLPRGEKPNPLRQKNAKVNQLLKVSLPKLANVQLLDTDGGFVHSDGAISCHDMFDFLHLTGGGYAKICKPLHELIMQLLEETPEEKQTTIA
HTRA1 inh – HTRA1 serine protease inhibitors, primary screen, biochemical, fluorescence polarization, HTS. recombinant HTRA1, FP-rhodamine activity-based probe. inhibition, % at 5.96 µM. 340,000 tested, 0.5% active. AID 504803, 2011; in the data active = inhibition above about 36%;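 also: 0% = enzyme with DMSO and 100% = wells lacking enzyme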
PAFAH2 inh – PAFAH2 enzyme inhibitors, primary screen, biochemical, fluorescence polarization, human. 340,000 tested, 0.99% active. Platelet-activating factor acetylhydrolase 2, cytoplasmic (Homo sapiens), Q99487. recombinant PAFAH2, FP-rhodamine activity probe. inhibition, % at 3.39 µM. AID 492956, 2010;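 active = inhibition above the mean over all tested compounds plus 3 SD, cut at about 30% in these data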;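 also: inhibitors block probe labeling of enzyme so polarization drops; 0% = enzyme with DMSO and 100% = wells lacking PAFAH2 protein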
DAGLB inhibitor – DAGLB lipase inhibitors, primary screen, biochemical, fluorescence, HTS | Diacylglycerol lipase-beta (Homo sapiens), Q8NCG7 | HEK293T DAGLB membrane lysate, EnzChek fluorogenic substrate | inhibition, % at 5.17 µM | 340,000 tested, 0.059% active | AID 504411, 2011; in the data active = inhibition above about 34%;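 also: 0% = enzyme with vehicle and 100% = wells lacking enzyme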
* = called active by the depositor; . = no result given. The list is not random: actives were taken first. Their share in the collection is about 2.8%.

SMILES	PAFAH1B3 inh	pPAFAH inh	PAFAH1B2 FP inh	HTRA1 inh	PAFAH2 inh	DAGLB inhibitor
COc1ccc(CC(=O)OCc2csc(CC(=O)Nc3ccc(C)cc3)n2)cc1	13.3	27.1*	-2.6	-0.4	10.1	-4.6
COc1ccc(Cl)cc1NC(=O)CN1CCC(n2nnc3ccccc32)CC1	3.7	25.3*	0.7	-5.1	-5.5	-4.7
Nc1nc(-c2ccccc2)cs1	5.9	1.8	39.4*	1.6	-0.2	4.3
Cc1cc(C)n(-c2ccc(C(=O)OCC(=O)Nc3ccccc3[N+](=O)[O-])cc2)n1	2.2	16.6	2.2	-1.8	11.4	-11.2
COc1ccccc1C(=O)OCC(=O)Nc1ccc(Cl)cn1	8.9	8.6	-5.4	-12.1	13.9	-7.0
COCCn1cnnc1SCC(=O)Nc1sc2c(c1C#N)CCC2	1.0	15.0	11.3	0.9	3.5	-0.1
CC1(C(=O)NCc2ccc(F)cc2)Oc2ccccc2NC1=O (stereo not drawn)	7.8	0.1	29.7*	-0.7	-3.0	1.9
O=CNCCCc1nc2ccccc2n1CCc1ccccc1	4.7	.	5.4	4.6	-3.1	-0.1
CSC(=S)NN=C(C)c1cccc(C)n1	6.5	.	3.6	5.3	0.3	-1.8
COc1ccc(/C=C/C(=O)CC(O)(c2ccccc2)C(F)(F)F)cc1 (stereo not drawn)	10.2	-4.0	25.5*	-5.9	10.0	4.4
O=C(O)c1ccc2c(c1)C1C=CCC1C(c1ccncc1)N2 (stereo not drawn)	21.2	25.4*	0.6	6.1	-0.4	-1.6
O=C(COC(=O)/C=C/c1ccc(C(F)(F)F)cc1)NC1CC1	5.2	-1.3	3.0	-0.2	17.9	-1.4
C[C@H](CO)N1C[C@H](C)[C@H](CN(C)Cc2ccncc2)Oc2ccc(NC(=O)Nc3ccc(C(F)(F)F)cc3)cc2CC1=O	5.8	2.2	11.1	-53.1	-23.5	2.1
CCc1cc2c(=O)[nH]c(-c3ccccn3)nc2s1	13.2	2.8	3.5	-1.2	0.9	1.1
COn1c2c(c3c4no[n+]([O-])c4ccc31)CCCC2	8.2	0.0	-1.7	-4.1	-2.0	-1.7
COc1ccccc1-c1cccc([C@@H]2C[C@H]3[C@H](CON3C)CN2S(=O)(=O)c2ccccc2C)c1	5.2	.	5.0	-8.7	-0.5	-5.1
O=C(Cn1nnc(-c2cc(C(F)(F)F)cc(C(F)(F)F)c2)n1)NNC(=S)Nc1ccc(Cl)cc1	10.9	27.2*	9.7	-0.1	2.8	8.2
N/C(=N\OC(=O)CCCOc1ccccc1)c1ccccc1	-0.8	1.9	29.3*	-12.9	-2.6	-17.7
CCOc1ccc(N=Nc2ccc(O)c3ncccc23)cc1	8.9	.	2.6	35.6	-5.5	1.1
CC1(COS(N)(=O)=O)CCCCC1	12.3	2.4	34.6*	2.0	11.2	-1.3
CCN1CCN(C(=O)C2CCC(=O)N(CCCN3CCCC3=O)C2)CC1 (stereo not drawn)	8.8	3.5	1.5	7.8	10.0	2.0
Cc1ccc(NS(=O)(=O)c2ccc(/C=C/C(=O)O)cc2)cc1Cl	-2.9	28.8*	14.4	-8.1	9.7	3.6
CCCc1cc(=O)c2ccc(OC/C(C)=N/O)cc2o1	1.1	1.3	7.1	11.8	-10.4	-3.7
O=c1c(Cc2ccc(Cl)cc2Cl)c(O)ccn1Cc1ccc(Cl)cc1	1.1	4.9	27.8*	-40.9	3.9	0.6
Nc1c(C(=O)OCC(=O)Nc2ccc(Cl)cc2[N+](=O)[O-])[nH]c(=O)[nH]c1=O	2.5	33.2*	0.8	-1.8	-4.1	-0.9
SMILES	PAFAH1B3 inh	pPAFAH inh	PAFAH1B2 FP inh	HTRA1 inh	PAFAH2 inh	DAGLB inhibitor
O=C(COc1ccc(S(=O)(=O)Nc2ccccc2)cc1)NCc1cccnc1	8.3	29.4*	-0.5	0.6	0.5	1.5
O=C(CN1CCN(S(=O)(=O)c2ccc(Br)s2)CC1)NC1CCCCC1	7.7	.	30.2*	-0.2	13.2	-1.0
CCOc1ccc(CCNC(=O)c2cccc(S(=O)(=O)N3CCN(C(C)=O)CC3)c2)cc1OCC	2.9	0.1	0.2	-1.3	1.1	1.8
COc1ccc(-n2c(N)c(C(=O)NCC3CCCO3)c3nc4ccccc4nc32)c(OC)c1 (stereo not drawn)	4.9	11.5	5.5	-16.7	3.8	3.6
CCOc1ccc(CN(C(=O)c2cccs2)C2CCS(=O)(=O)C2)cc1 (stereo not drawn)	-0.7	5.0	2.0	0.9	2.2	-2.1
CCOC(=O)C1=C(C)N=c2s/c(=C/c3ccco3)c(=O)n2C1c1cccc(OC)c1 (stereo not drawn)	.	33.5*	.	.	.	.
CC(C)c1cc(C(=O)OCC(=O)NC2CCS(=O)(=O)C2)c(O)c(C(C)C)c1 (stereo not drawn)	.	.	.	-3.6	.	0.1
Cc1cnc(NC(=O)C2(c3ccccc3)CC2)s1	6.7	2.8	28.6*	3.0	1.4	-1.2
Cn1c(CNC(=O)c2ccc(Cl)cc2)nnc1SCC(=O)NC1CCCC1	2.6	1.0	2.7	-4.7	5.6	1.1
CC(OC(=O)Cc1ccccc1[N+](=O)[O-])C(=O)NC(=O)NC1CCCCC1 (stereo not drawn)	5.3	-2.0	4.9	57.5*	-2.9	6.7
CN1CCN(c2nc3c(c(=O)n(C)c(=O)n3C)n2CC(=O)C23CC4CC(CC(C4)C2)C3)CC1	5.6	1.1	-1.6	-1.5	3.3	-3.8
NC(=S)n1[nH]c(-c2ccc([N+](=O)[O-])cc2)c(N=Nc2cccc([N+](=O)[O-])c2)c1=O	19.3	.	26.6*	6.6	38.6*	15.6
Cc1onc(-c2ccccc2)c1C(=O)Nc1sc2c(c1C#N)CCC2	9.2	27.4*	1.0	-8.6	16.6	-1.2
CC(C)(C)[C@@H]1C=C(C(=O)O)[C@H](c2ccc(Cl)cc2)N1S(=O)(=O)c1ccccc1	10.4	4.8	27.2*	2.9	-0.9	5.1
CCC(C(=O)OCC(=O)Nc1c(C)nn(-c2ccccc2)c1C)c1ccccc1 (stereo not drawn)	-1.1	11.5	3.5	4.8	0.6	-1.0
CC1CCN(S(=O)(=O)c2cccc(C(=O)NCc3cccs3)c2)CC1	0.5	-2.3	27.4*	-6.4	4.6	2.6
Cn1c(CNC(=O)c2ccc(Cl)cc2)nnc1SCC(=O)Nc1sc2c(c1C#N)CCCC2	2.9	3.8	26.2*	14.2	-0.9	-1.1
COC(=O)c1ccccc1Nc1ccccc1	3.4	4.0	-1.4	-5.1	0.3	-5.9
O=C(NCCc1ccccc1)C1CCCN1C(=O)Nc1cccc(Cl)c1 (stereo not drawn)	-0.7	6.4	26.5*	2.4	7.7	1.6
O=C(CN(Cc1ccccc1)S(=O)(=O)c1ccc(F)cc1)NCc1cccnc1	11.8	0.9	3.3	0.7	9.8	-1.9
